Only some compounds are listed: those with a hit (about 7.5% of all), similar ones and a draw of the others.
ELG1 genotoxic: inducers of genotoxicity in HEK293T ELG1-luciferase cells. HEK293T ELG1-luciferase reporter, luminescence, 16 h. Potency, µM (titrated, usually from 46 µM), hits mostly activators. AID 504466. 330,000 compounds, 1.3% hits; also: nearly all actives have a fitted effect of over 60% in size
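ELG1-luciferase HEK293T cells, 2,000/well; compound pinned in; 16 hr, 37 °C, 5% CO2; ONE-Glo, 30 min RT; luminescence on CCD imager.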
Rab9 prom act: activates the Rab9 promoter; Huh7 Rab9 promoter-luciferase reporter, luminescence, 24 h; Potency, µM (top dose mostly 9.22 µM), hits mostly activators; 320,000 compounds, 2.8% hits; AID 485297; also: nearly all actives have a fitted effect of over 60% in size
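Luminescence read-out: Huh7 cells stably expressing Rab9-luciferase, treated 24 h with compound at 37 °C, then lysed with luciferase reagent for 10 min at ambient before reading.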
NPC1 prom act: activates the NPC1 promoter; Huh7 NPC1 promoter luciferase reporter, 24 h; Potency, µM (highest dose often 9.22 µM), hits mostly activators; 320,000 compounds, 2.4% hits; also: nearly all actives have a fitted effect of over 60% in size
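Huh7 reporter cells (NPC1 promoter driving luciferase) are dosed with compound for 24 h at 37 °C, 5% CO2; luciferase detection reagent is then added and luminescence measured after 10 min at ambient temperature.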
FLuc counter: firefly luciferase modulation, counter-screen for miR-21 project | P08659 | purified FLuc, Km substrates, luminescence inhibition | Potency, µM (highest dose often 57.5 µM), hits mostly inhibitors | 360,000 compounds, 6.9% hits | AID 588342; also: nearly all actives have a fitted effect of over 55% in size
Target sequence (P08659 whole entry, looked up): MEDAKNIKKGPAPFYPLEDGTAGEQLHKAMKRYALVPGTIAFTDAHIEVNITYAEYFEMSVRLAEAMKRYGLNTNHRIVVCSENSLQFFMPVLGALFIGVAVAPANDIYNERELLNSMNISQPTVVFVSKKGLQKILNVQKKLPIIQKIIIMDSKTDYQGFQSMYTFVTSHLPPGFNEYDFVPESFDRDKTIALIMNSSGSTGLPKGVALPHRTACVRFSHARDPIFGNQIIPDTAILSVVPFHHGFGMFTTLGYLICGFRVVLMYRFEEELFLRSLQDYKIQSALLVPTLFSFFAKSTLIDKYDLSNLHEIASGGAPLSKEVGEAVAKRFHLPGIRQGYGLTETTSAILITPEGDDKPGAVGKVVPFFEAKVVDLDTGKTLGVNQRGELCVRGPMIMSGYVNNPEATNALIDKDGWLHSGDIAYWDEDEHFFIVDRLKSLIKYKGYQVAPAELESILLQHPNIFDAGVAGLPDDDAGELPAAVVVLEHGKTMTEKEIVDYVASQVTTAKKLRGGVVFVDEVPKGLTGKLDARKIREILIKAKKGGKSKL
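Purified P. pyralis luciferase (10nM final) with 10uM D-luciferin and 10uM ATP (Km levels) in 50mM Tris acetate pH 7.5, 10mM Mg acetate, 0.01% Tween-20, 0.05% BSA; qHTS 6-point titration, ~60 µM downward; luminescence read.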
Luc counter: blocks Kinase-Glo luciferase, a counter-screen artifact; Q27757; Kinase-Glo luciferase, ATP luminescence, 8 min; Potency, µM (top dose mostly 38.3 µM), hits mostly inhibitors; 200,000 compounds, 0.28% hits; also: nearly all actives have a fitted effect of over 60% in size
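Kinase-Glo luciferase light output from ATP and luciferin was measured with 10 uM ATP, within the enzyme's linear range. Buffer: 50 mM imidazole pH 7.2, 50 mM KCl, 7 mM MgCl2, 0.01% Tween 20, 0.05% BSA; luminescence read after 8 min at ambient temperature.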
SMN2 splice enh: SMN2 splice variant enhancement. HEK293 SMN2-luciferase splicing reporter, luminescence, 30-36 h. Potency, µM (series often up to 46.1 µM), most hits filed as activators. 210,000 compounds, 2.8% hits. AID 1458; also: nearly all actives have a fitted effect of over 55% in size
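HEK293 cells carry an SMN2 […]–luciferase reporter in which exon 7 inclusion puts luciferase in frame. Cells were plated 10-12 h before compound addition, then incubated 30-36 h at 37C. ONE-Glo luminescence was read; sodium butyrate at 4.5 mM final served as control.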
Of the large screens only hits and unclear results are named; the others gave an inactive call. Calls follow the shape of the dose curve; as a rule, active = well fitted curve in the direction sought with a large enough effect; inconclusive = small, poorly fitted or top-dose-only effect, or another doubt; inactive = no such curve, though single readings can be large; an effect the other way counts as inactive or inconclusive.

CC(C)C(=O)O/N=C(\N)c1ccc(Oc2ccc(Cl)cc2)c([N+](=O)[O-])c1	none (no result: Luc counter, SMN2 splice enh)
CC(=O)N1CCN(c2ccc(NC(=O)c3ccc4c(c3)OCCO4)cc2)CC1	FLuc counter inconclusive
CC1CCCCN1C(=S)NCc1ccco1 (stereo unspecified)	none
Cc1ccc(/C=N/NC(=O)c2nn(C)cc2Cl)cc1	ELG1 genotoxic inconclusive, Rab9 prom act 3.55µM, NPC1 prom act 3.55µM, FLuc counter 1.51µM, Luc counter inconclusive, SMN2 splice enh 11.2µM
COc1ccccc1N/N=C/c1c(CO)cnc(C)c1O	FLuc counter 13.5µM
COc1ccc(Oc2ccc(-c3ccn[nH]3)cc2)cc1	Rab9 prom act inconclusive, NPC1 prom act inconclusive, FLuc counter 23.9µM (no result: Luc counter, SMN2 splice enh)
Cc1cc(C(=O)COC(=O)Cc2n[nH]c(=O)c3ccccc23)c(C)n1CC(F)(F)F	none (no result: Luc counter, SMN2 splice enh)
c1ccc(CCCN2CCN(c3ccccc3)CC2)cc1	none (no result: Luc counter, SMN2 splice enh)
CCOc1ccc(-c2c(=O)n(OCc3nc4ccccc4[nH]3)c3ccccc3[n+]2[O-])cc1	FLuc counter 16.9µM (no result: Luc counter, SMN2 splice enh)
COc1ccc(N2CCN(CCCn3c(=S)[nH]c4ncccc4c3=O)CC2)cc1	SMN2 splice enh inconclusive
CC(C)Oc1ccc(C(=O)Nc2cccc3cccnc23)cc1	FLuc counter 11µM (no result: SMN2 splice enh)
C=CCNC(=O)c1ccccc1NC(=O)c1ccc(Cl)c(S(=O)(=O)Nc2ccccc2)c1	none (no result: SMN2 splice enh)
Cc1cc(Br)ccc1OCCn1ccnc1	none
O=C1C(C=NCc2ccco2)=C(O)c2ccccc21	ELG1 genotoxic 5.2µM, FLuc counter 6.7µM, SMN2 splice enh inconclusive
O=C1OCC2OC(O)C(O)C(O)C2OC(=O)c2cc(O)c(O)c(O)c2-c2c(O)c(O)c3oc(=O)c4c(c(O)c(O)c5oc(=O)c2c3c54)-c2c1cc(O)c(O)c2O (stereo unspecified)	FLuc counter 26.9µM (no result: Luc counter, SMN2 splice enh)
CCc1nc2cc3sc(CC)nc3cc2s1	ELG1 genotoxic 9.2µM, Rab9 prom act 2µM, NPC1 prom act 3.5µM, FLuc counter 8.5µM (no result: Luc counter, SMN2 splice enh)
O=C(N/N=C/c1ccc(F)cc1)c1cccc(NC(=O)c2ccc(F)cc2)c1	Rab9 prom act inconclusive, FLuc counter 8.5µM (no result: Luc counter, SMN2 splice enh)
CCC(C(=O)O/N=C(\N)c1cccc(C)c1)c1ccccc1 (stereo unspecified)	FLuc counter inconclusive
O=C(O)COc1ccccc1/C=N/NC(=O)CNC(=O)c1ccc(F)cc1	none (no result: Luc counter, SMN2 splice enh)
COc1ccc(-c2ccc3c(N)c(C(=O)NCc4ccc(Cl)cc4)sc3n2)cc1	SMN2 splice enh 11µM (no result: ELG1 genotoxic, Rab9 prom act, NPC1 prom act, Luc counter)
O=C(Nc1ccc(C(=O)N2CCOCC2)cc1)Nc1cccc2ccccc12	ELG1 genotoxic inconclusive, FLuc counter 15µM
O=C(CSc1nc2c(oc3ccccc32)c(=O)n1CC1CCCO1)NCc1ccccc1 (stereo unspecified)	none (no result: Luc counter, SMN2 splice enh)
CCCCCN(C(=O)CCC(=O)OCC(=O)c1c(C)cc(C)cc1C)c1c(N)n(CCCC)c(=O)[nH]c1=O	none (no result: Luc counter, SMN2 splice enh)
Cc1cc(=O)oc(C)c1C(=O)OCC(=O)c1ccc2ccccc2c1	FLuc counter 3.4µM
Cc1cc(N/N=C/c2ccc(Cl)cc2)nc(NCc2ccccc2)n1	FLuc counter 15µM
COc1ccccc1NC(=O)c1cc2ccc(O)cc2o/c1=N\O	FLuc counter 5.4µM
COc1ccccc1N1CCN(CCCCN2C(=O)C3CCCCN3C2=O)CC1 (stereo unspecified)	none (no result: Luc counter, SMN2 splice enh)
CC(=O)c1cccc(NC(=O)c2oc(C)nc2C)c1	none (no result: Luc counter, SMN2 splice enh)
Cc1nc(N2N=C(c3ccc(Cl)cc3)CC2c2ccco2)sc1C(=O)N(C)C (stereo unspecified)	FLuc counter 15.1µM
Cn1c(=NC(=O)CCl)sc2ccccc21	ELG1 genotoxic inconclusive
Cc1cccc(N2NC(=O)/C(=C/c3ccc(-c4ccc(Cl)c(C(=O)O)c4)o3)C2=O)c1	FLuc counter 23.9µM
Cn1c(CNc2ccccc2O)nc2ccccc21	FLuc counter inconclusive
Cn1cc(Cl)c(C(=O)Nc2cccc(Cl)c2Cl)n1	none
Cc1ccc2oc(-c3cccc(NC(=O)Cn4cnc5c(=O)n(C)c(=O)n(C)c54)c3)nc2c1	FLuc counter 3.8µM
CCN(CC)c1ccc(/C=N/NC(=O)CCC(=O)NCc2ccccc2)c(O)c1	ELG1 genotoxic inconclusive, FLuc counter inconclusive

Screens: PubChem, National Center for Advancing Translational Sciences (NCATS)
